Test results as given in the supplement of paper PMC9254222.
Whole data set: some 1,100 compounds, median “Wnt reporter firefly/Renilla luciferase ratio relative to plate median” near 1.1, cut for the highest 2% near 1.6. Shown is part of a subset that was picked to be rich in the highest values.

Tested on: HEK293T (UBE3A T485A transfected, BAR Wnt reporter)
Assay: Wnt reporter firefly/Renilla luciferase ratio relative to plate median (fold (linear ratio)); higher = more Wnt/beta-catenin reporter activation
Details: 24 h
Outline: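 Each value averages four biological replicates in HEK293T cells grown at 4500 cells/well in DMEM with 10% FBS at 37°C and 5% CO2. The cells were transfected with a BAR firefly luciferase Wnt reporter, TK-Renilla and an expression plasmid, then four hours later robotically treated with the chemicals at 0.01–100 uM for 24 h. Dual-Glo luciferase signals were median-centred per plate, with the firefly/Renilla ratio reported as Wnt activity and raw Renilla as cell health.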

SMILES	Wnt reporter firefly/Renilla luciferase ratio (concentration: 0.1 uM)	Wnt reporter firefly/Renilla luciferase ratio (concentration: 1 uM)	Wnt reporter firefly/Renilla luciferase ratio (concentration: 10 uM)	Wnt reporter firefly/Renilla luciferase ratio (concentration: 100 uM)	Wnt reporter firefly/Renilla luciferase ratio (concentration: 0.01 uM)
C1N2CN3CN1CN(C2)C3 [Methenamine]	1.17	1.16	1.23	1.71	
CC(=O)OC/C=C(\C)CCC=C(C)C [Geranyl acetate]	1.1	0.97	1.27	1.23	
COCCOC[C@H](CC1(C(=O)N[C@H]2CC[C@@H](C(=O)O)CC2)CCCC1)C(=O)Oc1ccc2c(c1)CCC2 [Candoxatril]	1.15	1.05	1	0.894	
CC1(C)C(=O)N(Cl)C(=O)N1Cl [1,3-Dichloro-5,5-dimethylhydantoin]	0.845	0.849	0.887	1.63	
CCCCCCC(CCCCCCCCCCC(=O)OCC(COC(C)=O)OC(C)=O)OC(C)=O (stereo unspecified) [Grinstad Soft-N-Safe]	0.94	1.29	1.08	1.54	
CC(C)(c1cc(Br)c(O)c(Br)c1)c1cc(Br)c(O)c(Br)c1 [3,3',5,5'-Tetrabromobisphenol A]	1.05	0.95	1.03	0.332	
Cl.NCC1(Cc2noc(=O)[nH]2)CCCCC1	0.992	0.928	0.857	1.16	
O=c1c(-c2ccc(O)cc2)coc2cc(O)cc(O)c12 [Genistein]	1.45	1.16	0.958	0.631	1.71
CC(C)NCC(O)c1ccc(O)c(O)c1.Cl (stereo unspecified) [Isoproterenol hydrochloride]	1.1	1.23	1.15	0.309	
Cc1ccc2ncccc2c1 [6-Methylquinoline]	0.931	0.836	1.29	1.81	
NC(=O)N1C(=O)C(C(=O)c2cc(Cl)cs2)c2cc(F)c(Cl)cc21 (stereo unspecified)	0.988	0.996	1.38	1.26	
CN(C)[C@@H]1C(O)=C(C(N)=O)C(=O)[C@@]2(O)C(O)=C3C(=O)c4c(O)cccc4[C@@](C)(O)[C@H]3[C@H](O)[C@@H]12.Cl [Oxytetracycline hydrochloride]	1.09	1.03	0.562	0.0778	
[Cl-].[Li+]	0.845	0.926	0.875	1.27	0.768
O=c1c(-c2ccc(O)cc2)coc2cc(O)ccc12 [Daidzein]	1.11	1.11	1.12	0.372	
CN(C)[C@@H]1C(O)=C(C(N)=O)C(=O)[C@@]2(O)C(O)=C3C(=O)c4c(O)cccc4[C@@](C)(O)[C@H]3[C@H](O)[C@@H]12.O.O [Oxytetracycline dihydrate]	2.3	1.22	1.34	0.951	1.55
Cc1ncc([C@@H](CCCCCCc2ccc3c(n2)NCCC3)CC(=O)O)cn1	1.25	1.42	1.78	1.55	
c1ccc2c(c1)-c1cccc3c1c-2cc1ccccc13 [Benzo(b)fluoranthene]	1.22	1.22	1.45	1.45	
CN1CCC[C@H]1c1cccnc1 [Nicotine]	1.15	1.19	1.12	1.18	
O=c1c(O)c(-c2ccc(O)c(O)c2)oc2cc(O)cc(O)c12 [Quercetin]	1.1	1.09	1.38		
CC(C)CCO [Isopentyl alcohol]	1.15	0.978	1.1	1.03	

SMILES	Wnt reporter firefly/Renilla luciferase ratio (concentration: 0.1 uM)	Wnt reporter firefly/Renilla luciferase ratio (concentration: 1 uM)	Wnt reporter firefly/Renilla luciferase ratio (concentration: 10 uM)	Wnt reporter firefly/Renilla luciferase ratio (concentration: 100 uM)	Wnt reporter firefly/Renilla luciferase ratio (concentration: 0.01 uM)
CC(C)=CCCC(C)CCO (stereo unspecified) [Citronellol]	1.07	0.904	1.18	1.64	
CC1CCC(NC(=O)N(CCCl)N=O)CC1 (stereo unspecified) [Semustine]	0.921	0.986	0.864	0.475	1.09
OCCNCCO [Diethanolamine]	1.17	0.992	1.4	2.49	
CC(C)(C)c1cc(/C=C2\SC(=N)NC2=O)cc(C(C)(C)C)c1O.CS(=O)(=O)O [Darbufelone mesylate]	1.11	0.907	1.28		
COc1cc(S(=O)(=O)[O-])c(C)cc1/N=N/c1c(O)ccc2cc(S(=O)(=O)[O-])ccc12.[Na+].[Na+]	1.19	1	1.45	2.21	
CCCCC(CC)COP(=O)(OCC(CC)CCCC)OCC(CC)CCCC (stereo unspecified) [Tris(2-ethylhexyl) phosphate]	0.978	1.17	1.11	0.917	
Cc1cnc(-c2cnc(NCCNc3ccc(C#N)cn3)nc2-c2ccc(Cl)cc2Cl)[nH]1	1.5	5.86	128		1.03
O=S(=O)([O-])c1ccc(/N=N/c2c(O)ccc3cc(S(=O)(=O)[O-])ccc23)cc1.[Na+].[Na+] [FD&C Yellow 6]	1.08	0.966	1.22	2.05	
COc1ccc(C(=O)Nc2nc3ccccc3c(NCc3ccccc3)c2C#N)cc1	1.27	1.14	0.744	0.357	
CC/C(=C(/CC)c1ccc(O)cc1)c1ccc(O)cc1 [Diethylstilbestrol]	0.897	0.807	0.741	0.205	
O=C([O-])c1[nH]n(-c2ccc(S(=O)(=O)[O-])cc2)c(=O)c1/N=N/c1ccc(S(=O)(=O)[O-])cc1.[Na+].[Na+].[Na+] [FD&C Yellow 5]	1.26	0.877	1.26	1.86	
Oc1ccc2ccccc2c1/N=N/c1ccccc1 [C.I. Solvent Yellow 14]	1.12	1.2	1.14	1.37	
c1ccc(Nc2ccccc2)cc1 [Diphenylamine]	1.08	1.19	1.18	1.24	1.05
CCN(CC)CCNc1ccc(CNC=O)c2sc3ccc(OC)cc3c(=O)c12	1.79	0.887	0.373		
CCCCC(CC)CO (stereo unspecified) [2-Ethyl-1-hexanol]	0.976	0.988	1.62	0.964	
c1ccc2ncccc2c1 [Quinoline]	0.857	1.13	1.43	1.26	
O=c1[nH]c2ccc(S(=O)CCN3CCC(Cc4ccc(F)cc4)CC3)cc2o1 (stereo unspecified) [Besonprodil]	1.11	0.965	0.993	0.313	
CCOC(=O)c1ccc(O)cc1 [Ethylparaben]	0.886	0.966	0.941	0.734	
COC(=O)CC(=O)OC [Dimethyl malonate]	1.02	1.16	0.907	1.28	
O=C1c2c(O)cccc2Cc2cccc(O)c21 [Anthralin]	0.825	1.04	1.46	0.798	

SMILES	Wnt reporter firefly/Renilla luciferase ratio (concentration: 0.1 uM)	Wnt reporter firefly/Renilla luciferase ratio (concentration: 1 uM)	Wnt reporter firefly/Renilla luciferase ratio (concentration: 10 uM)	Wnt reporter firefly/Renilla luciferase ratio (concentration: 100 uM)	Wnt reporter firefly/Renilla luciferase ratio (concentration: 0.01 uM)
Cc1ccc(C)c(C)c1 [1,2,4-Trimethylbenzene]	0.982	0.965	0.884	1.09	
Oc1ccc(O)cc1 [Hydroquinone]	0.941	0.865	0.902	0.377	
NC(CCCP(=O)(O)O)C(=O)O (racemic)	1.19	0.925	0.918	1.69	1.35
CC(C)c1cccc(C(C)C)c1 [1,3-Diisopropylbenzene]	1.14	0.929	1.33	1.5	
Cc1occc1C(=O)Nc1ccc(C(=O)N2CCC(F)(F)/C(=C\C(=O)N3CCC(N4CCCCC4)CC3)c3ccccc32)cc1.Cc1occc1C(=O)Nc1ccc(C(=O)N2CCC(F)(F)/C(=C\C(=O)N3CCC(N4CCCCC4)CC3)c3ccccc32)cc1.O=C(O)/C=C/C(=O)O	1.22	0.982	0.94		
c1ccc2[nH]c(-c3cscn3)nc2c1 [Thiabendazole]	1.03	1.08	1.27	1.24	1.24
CCCCCCCCCCCCc1ccccc1 [Dodecylbenzene]	1.06	1.03	1.08	0.984	
CCCCC(CC)COC(=O)CCCCCCCCC(=O)OCC(CC)CCCC (stereo unspecified) [Bis(2-ethylhexyl) decanedioate]	0.935	1.08	1.07	1.12	
COc1ccc([N+](=O)[O-])cc1N [2-Methoxy-5-nitroaniline]	0.964	0.988	1.04	1.14	
C[C@@H]1C[C@H]2[C@@H]3CCC4=CC(=O)C=C[C@]4(C)[C@@]3(F)[C@@H](O)C[C@]2(C)[C@@]1(O)C(=O)COP(=O)([O-])[O-].[Na+].[Na+] [Dexamethasone sodium phosphate]	1.15	1.09	1.2	0.968	
C/C=C/c1ccc(OC)cc1 [(E)-Anethole]	1.22	0.971	1.15	1.58	
Cc1nc(-c2ccc3c(c2)CCN(CCC2CCC(NC(=O)/C=C/c4ccc(F)cc4)CC2)CC3)no1.Cl (stereo unspecified)	1.22	0.948	0.916	0.983	
CC1(C)C(=O)N(Br)C(=O)N1Br [1,3-Dibromo-5,5-dimethylhydantoin]	0.79	1.01	1.06	1.25	
CS(=O)(=O)c1ccc([C@@H](CC2CCCC2)C(=O)Nc2cnccn2)cc1Cl	1.12	1.16	0.922	0.278	
O=C(O)c1cc(/N=N/c2ccc(S(=O)(=O)Nc3ccccn3)cc2)ccc1O [Sulfasalazine]	0.944	0.993	1.33	3.01	
C=CC(=C)CCC=C(C)C [Myrcene]	1.05	0.768	1.02	1.15	
CCCCc1oc2ccccc2c1C(=O)c1cc(I)c(OCCN(CC)CC)c(I)c1.Cl [Amiodarone hydrochloride]	1.18	1.09	1	1.11	
C[C@]12CC[C@@H]3c4ccc(O)cc4CC[C@H]3[C@@H]1CC[C@@H]2O [17beta-Estradiol]	0.999	0.932	0.591		
CN(C)[C@@H]1C(O)=C(C(N)=O)C(=O)[C@@]2(O)C(O)=C3C(=O)c4c(O)cccc4[C@@](C)(O)[C@H]3C[C@@H]12 [Tetracycline]	1.15	1.17	1.43	0.703	
C[C@]12CC[C@@H]3c4ccc(O)cc4CC[C@H]3[C@@H]1CC[C@H]2O [17alpha-Estradiol]	0.699	1.04	0.715		
